The panel holds about 79,000 compounds, 15% with a hit somewhere; the sample as a whole holds those more often. Calls of active or inactive are those of the source. Cut-off read from the data, not from the text of the source: active = growth inhibition above about 70%; inactive = the rest.

Among the data in PubChem BioAssay (NCI) are growth inhibition values, retold here.

The first assay can be described thus: NCI Yeast Anticancer Drug Screen. Data for the cln2 rad14 strain (AID 165).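 Note: 0% = growth equal to vehicle treated cultures.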 Particulars: S. cerevisiae cln2 rad14 strain, at 50.0 µM, active compounds read high. A digest of the protocol: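 Strain: cln2 rad14 yeast, altered in cell cycle control and DNA damage repair. Read-out: growth inhibition vs vehicle.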
For the compound `CC(=O)OC1/C=C(/C)CCC2OC2(C)CC2OC(=O)C3(CC3)C12` (stereo not given), the growth inhibition is 10.7% (inactive).
The same measure, in the same setting: to `CCCCCCCCCCCC(=O)Nc1cc(Cl)c(OC)cc1OC` belongs -32.8% (inactive).
Take `CC(C)c1cccc(C(C)C)c1NC(=O)OC1CCCCC1C` (stereo not given): the growth inhibition is -1.95% (inactive).
Same read-out and setting: to `c1ccc(OCCCCN2CCNCC2)cc1` belongs -10.1% (inactive); to `NC(N)=NCCCS`, -7.8% (inactive); to `CCN(CC)CCCC(C)NC1CCCc2cc3c(cc21)C(=O)c1ccccc1C3=O` (stereo not given), 14.9% (inactive).
Turning to `O=C(N/N=C/c1cccc(C(F)(F)F)c1)c1ccncc1`, the growth inhibition was -15.7% (inactive).
The same measure, in the same setting: in the case of `CC(C)C(=O)NCCc1ccccc1` it was -26.6% (inactive); in that of `CC12OC(=O)CC1C(c1ccccc1)(c1ccccc1)O2` (stereo not given), -50.2% (inactive); in that of `Clc1ccc(OCc2nnc3n2N=C(c2ccc(Br)cc2)CS3)cc1`, 7.05% (inactive).
Same read-out and setting: in the case of `O=C1NC(=O)C(c2cccc(F)c2)N1` (stereo not given) it was -9% (inactive); in that of `COc1ccc2c(c1O)C1(CCN(C)C)CC(=O)CCC1C=C2` (stereo not given), 6.2% (inactive).
In the case of `COc1cc(C(OC(C)=O)OC(C)=O)c(Cl)cc1OC(C)=O`, the growth inhibition is -2.1% (inactive).
On the same count and under the same terms, in the case of `CCc1nc(Nc2cccc(Cl)c2)c2cnn(-c3ccccc3)c2n1` it was -48.4% (inactive); in that of `O=C(O)c1ccc(C(=O)O)nc1`, -14.4% (inactive); in that of `CN(C)CCCNC(=O)CCNC(=O)c1cc(NC(=O)c2cc(NC(=O)c3cc(NC(=O)c4nccn4C)cn3C)cn2C)cn1C`, 12.4% (inactive).
Still for that read-out and setting: to `O=COC1CCCCCC1` belongs 7.9% (inactive).
For the compound `CCS(=O)CCCN1CCc2ccccc2C1` (stereo not given), the growth inhibition is -33% (inactive).
Same read-out and setting: in the case of `O=[N+]([O-])c1ccc(N/N=C/c2ccccc2O)c([N+](=O)[O-])c1` it was -6.8% (inactive); in that of `C/C(=N\NC(=S)N1CC2CCC(CC2)C1)c1cccc(C)n1`, 8.85% (inactive).
On the same count and under the same terms, in the case of `COC(=O)C1(C(=O)OC)CC(=O)c2c(OC(=O)c3cccc(OC)c3C#N)ccc(OC(=O)c3cccc(OC)c3C#N)c2C1` it was -4.35% (inactive).
Still for that read-out and setting: to `CN(C)CC(C)(C)CO` belongs 9.25% (inactive).
In the case of `CCCCCC(O)c1ccccc1` (stereo not given), the growth inhibition was -6.8% (inactive).
With `C/C(=C/C(=O)O)CC/C=C(/C)C(=O)O`, the growth inhibition was 21.4% (inactive).
Same read-out and setting: in the case of `CC[N+](CC)=c1ccc2nc3c(cc(Nc4ccccc4)c4ccccc43)oc-2c1.[Cl][Zn][Cl]` it was 20.9% (inactive); in that of `Nc1nc2nn(-c3ccc(C(=O)NC(CCC(=O)O)C(=O)O)cc3)nc2c(=O)[nH]1` (stereo not given), 30.5% (inactive).
Consider `OCC1CCNCC1`, for which the growth inhibition was -1.15% (inactive).
Take `CC(=O)OC1[C@H](OC(C)=O)C2=C(C)[C@@H](OC(C)=O)C[C@@]2(C(C)(C)O)[C@@H](OC(C)=O)[C@H]2[C@@]1(C)[C@@H](OC(C)=O)CC(OC(C)=O)[C@]21CO1` (stereo not given in full): the growth inhibition is 7.05% (inactive).
Still for that read-out and setting: in the case of `O=C(O)CCc1c[nH]c(=S)[nH]1` it was -11.6% (inactive); in that of `CC1(C)NC(c2ccccc2)c2ccsc2-n2cccc21` (stereo not given), 18.9% (inactive).
On the same count and under the same terms, in the case of `c1ccc(-c2cc3ccccc3c(-c3ccccc3)c2-c2ccccc2)cc1` it was -1.85% (inactive).
For `Cc1ccc(Nc2ccc(O)cc2)cc1`, the growth inhibition is -8.25% (inactive).
`CCSC1(SCC)C(=O)OC2=C(CCCCC2)C1N(C)c1ccccc1` (stereo not given): the growth inhibition was -22.6% (inactive).
The same measure, in the same setting: to `Cn1ccc2c([N+](=O)[O-])cccc2c1=O` belongs -45.9% (inactive); to `Nc1ccc(C(=O)O)c([N+](=O)[O-])c1`, -30.9% (inactive); to `Nc1c(Cl)ncnc1NCCCCCCCCCCCCNc1ncnc(Cl)c1N`, -8.95% (inactive).
The same measure, in the same setting: to `N#Cc1ccc(-n2cccc2)cc1` belongs -26.8% (inactive); to `CCOC(=O)C1CC1C#N` (stereo not given), 13.9% (inactive); to `CCC(=O)c1ccc2ccccc2c1`, -10.1% (inactive).
On the same count and under the same terms, in the case of `CC(C)NC1(C#N)CCN(Cc2ccccc2)CC1` it was 10.2% (inactive).

A short description of a further assay: NCI Yeast Anticancer Drug Screen. Data for the bub3 strain (AID 167). Particulars: S. cerevisiae bub3 mutant strain, at 50.0 µM, active compounds read high. A digest of the protocol: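 Part of a panel of yeast mutants defective in DNA damage repair or cell cycle regulation. Each strain is grown with compound, and inhibition is calculated relative to solvent-treated cultures.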
In the case of `CC(=O)OC1/C=C(/C)CCC2OC2(C)CC2OC(=O)C3(CC3)C12` (stereo not given), the growth inhibition is 1% (inactive).
Same read-out and setting: in the case of `CCCCCCCCCCCC(=O)Nc1cc(Cl)c(OC)cc1OC` it was 7.1% (inactive); in that of `CC(C)c1cccc(C(C)C)c1NC(=O)OC1CCCCC1C` (stereo not given), -4.65% (inactive); in that of `c1ccc(OCCCCN2CCNCC2)cc1`, 8.3% (inactive).
Turning to `NC(N)=NCCCS`, the growth inhibition is 4.15% (inactive).
Same read-out and setting: in the case of `CCN(CC)CCCC(C)NC1CCCc2cc3c(cc21)C(=O)c1ccccc1C3=O` (stereo not given) it was -4.5% (inactive).
The same measure, in the same setting: to `O=C(N/N=C/c1cccc(C(F)(F)F)c1)c1ccncc1` belongs 8.05% (inactive).
On the same count and under the same terms, to `CC(C)C(=O)NCCc1ccccc1` belongs -0.45% (inactive).
As to `CC12OC(=O)CC1C(c1ccccc1)(c1ccccc1)O2` (stereo not given), the growth inhibition was 2.75% (inactive).
Still for that read-out and setting: in the case of `Clc1ccc(OCc2nnc3n2N=C(c2ccc(Br)cc2)CS3)cc1` it was -5% (inactive).
Regarding `O=C1NC(=O)C(c2cccc(F)c2)N1` (stereo not given), the growth inhibition is 4.7% (inactive).
Still for that read-out and setting: to `COc1ccc2c(c1O)C1(CCN(C)C)CC(=O)CCC1C=C2` (stereo not given) belongs 25.5% (inactive); to `COc1cc(C(OC(C)=O)OC(C)=O)c(Cl)cc1OC(C)=O`, -2.6% (inactive); to `CCc1nc(Nc2cccc(Cl)c2)c2cnn(-c3ccccc3)c2n1`, 14.7% (inactive).
For `O=C(O)c1ccc(C(=O)O)nc1`, the growth inhibition was 4.8% (inactive).
On to `CN(C)CCCNC(=O)CCNC(=O)c1cc(NC(=O)c2cc(NC(=O)c3cc(NC(=O)c4nccn4C)cn3C)cn2C)cn1C`, for which the growth inhibition is -5.15% (inactive).
On the same count and under the same terms, in the case of `O=COC1CCCCCC1` it was -5.9% (inactive).
Regarding `CCS(=O)CCCN1CCc2ccccc2C1` (stereo not given), the growth inhibition is -3% (inactive).
Turning to `O=[N+]([O-])c1ccc(N/N=C/c2ccccc2O)c([N+](=O)[O-])c1`, the growth inhibition is 1.05% (inactive).
Same read-out and setting: to `C/C(=N\NC(=S)N1CC2CCC(CC2)C1)c1cccc(C)n1` belongs 18.4% (inactive); to `COC(=O)C1(C(=O)OC)CC(=O)c2c(OC(=O)c3cccc(OC)c3C#N)ccc(OC(=O)c3cccc(OC)c3C#N)c2C1`, 0.05% (inactive).
Same read-out and setting: to `CN(C)CC(C)(C)CO` belongs -9.1% (inactive); to `CCCCCC(O)c1ccccc1` (stereo not given), -7.1% (inactive).
Still for that read-out and setting: in the case of `C/C(=C/C(=O)O)CC/C=C(/C)C(=O)O` it was 22.1% (inactive).
`CC[N+](CC)=c1ccc2nc3c(cc(Nc4ccccc4)c4ccccc43)oc-2c1.[Cl][Zn][Cl]`: the growth inhibition is -0.55% (inactive).
Take `Nc1nc2nn(-c3ccc(C(=O)NC(CCC(=O)O)C(=O)O)cc3)nc2c(=O)[nH]1` (stereo not given): the growth inhibition was 9.05% (inactive).
Still for that read-out and setting: in the case of `OCC1CCNCC1` it was -3.2% (inactive); in that of `CC(=O)OC1[C@H](OC(C)=O)C2=C(C)[C@@H](OC(C)=O)C[C@@]2(C(C)(C)O)[C@@H](OC(C)=O)[C@H]2[C@@]1(C)[C@@H](OC(C)=O)CC(OC(C)=O)[C@]21CO1` (stereo not given in full), -32.8% (inactive).
With `O=C(O)CCc1c[nH]c(=S)[nH]1`, the growth inhibition was -1.7% (inactive).
For the compound `CC1(C)NC(c2ccccc2)c2ccsc2-n2cccc21` (stereo not given), the growth inhibition is -9.85% (inactive).
The same measure, in the same setting: in the case of `c1ccc(-c2cc3ccccc3c(-c3ccccc3)c2-c2ccccc2)cc1` it was -2.65% (inactive); in that of `Cc1ccc(Nc2ccc(O)cc2)cc1`, -10.8% (inactive).
The same measure, in the same setting: to `CCSC1(SCC)C(=O)OC2=C(CCCCC2)C1N(C)c1ccccc1` (stereo not given) belongs 1.1% (inactive); to `Cn1ccc2c([N+](=O)[O-])cccc2c1=O`, -25.4% (inactive); to `Nc1ccc(C(=O)O)c([N+](=O)[O-])c1`, -11.7% (inactive).
Still for that read-out and setting: in the case of `Nc1c(Cl)ncnc1NCCCCCCCCCCCCNc1ncnc(Cl)c1N` it was -9.7% (inactive).
On to `N#Cc1ccc(-n2cccc2)cc1`, for which the growth inhibition was -6.2% (inactive).
The same measure, in the same setting: in the case of `CCOC(=O)C1CC1C#N` (stereo not given) it was 9.95% (inactive).
Take `CCC(=O)c1ccc2ccccc2c1`: the growth inhibition is -2.1% (inactive).
Same read-out and setting: in the case of `CC(C)NC1(C#N)CCN(Cc2ccccc2)CC1` it was -29.1% (inactive).
